The values that follow come from PubChem BioAssay (Tox21).

SMILES strings stand for the structures. Inconclusive results are not listed. Active and inactive are the calls of the source. Unless noted, the call rests on the fitted dose curve; in most records, active means well fitted curve in the direction sought with a large enough effect in the repeat runs; inconclusive means weak or mixed curves; inactive means no such curve, though single readings can be large; an effect the other way counts as inactive or inconclusive.

In assay [1] the target is Androgen receptor (Homo sapiens) (UniProt P10275). Description: qHTS assay to identify small molecule antagonists of the androgen receptor (AR) signaling pathway using the MDA cell line in the presence of 0.5 nM R1881 (AID 1259243). Further: nearly all actives have a fitted effect of over 50% in size. Further: potency means the concentration at half of the fitted maximal effect. In a few lines:
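With R1881 held at 0.5 nM (final), compound effects on MMTV-luciferase expression in MDA-kb2 cells were scored by luminescence after a 16 hr, 37C incubation.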
Background: In qHTS, concentration-response curves come from the screen itself.

Assay [2] can be described thus: qHTS assay to identify small molecule HDAC inhibitors (AID 1259364).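 Further: wild-type HCT-116 cells with endogenous class I/II HDAC activity; top concentration of the series differs between compounds; nearly all actives have a fitted effect of over 45% in size.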 The method, boiled down:
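Screening used wild-type human colon HCT-116 cells incubated overnight, dosed with compounds for 2 hours, and assayed with a homogeneous luminogenic HDAC I/II reagent for 30 minutes at room temperature.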

Assay [3] is described as follows: qHTS assay to identify small molecule agonists of the sonic hedgehog signaling (Shh) pathway (AID 1259368; calls by dose curve;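 further: NIH/3T3-derived 3T3Gli1-Luc cells carrying a stable Gli1-driven firefly luciferase reporter; series mostly up to about 92 µM; nearly all actives have a fitted effect of over 15% in size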). The method, boiled down: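 Hedgehog pathway agonism scored by increased firefly luciferase luminescence in 3T3Gli1-Luc cells treated 24 hr at 37 C; detection used a 30 min room-temperature reagent incubation.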
The nature of assay [4]: qHTS assay to identify small molecule antagonists of the sonic hedgehog signaling (Shh) pathway (AID 1259369; calls by dose curve; further: nearly all actives have a fitted effect of over 45% in size; further: potency means the concentration at half of the fitted maximal effect). The method, boiled down: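 NIH/3T3 stable Gli1-Luc clone, 2,000 cells/well, 4hr settle; cpd + conditioned medium 24hr; Luc reagent 30min RT; luminescence.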
The nature of assay [5]: qHTS assay to identify small molecule agonists of the androgen receptor (AR) signaling pathway in the presence of an antagonist - cell viability counter screen (AID 1259379). Further: nearly all actives have a fitted effect of over 25% in size. Further: potency means the concentration at half of the fitted maximal effect. The method, boiled down:
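MDA-kb2 viability measured by CellTiter-Fluor fluorescence in the same wells as the luciferase signal; nilutamide 3.0uM final; 15-point compound titration; 16 hr at 37C.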

Assay [6] can be described thus: qHTS assay to identify small molecule agonists of the estrogen receptor beta (ER-beta) signaling pathway - cell viability counter screen (AID 1259380). Further: nearly all actives have a fitted effect of over 30% in size. Further: potency means the concentration at half of the fitted maximal effect. The method, boiled down: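 Measured: luminescence from CellTiter-Glo after 30 min at room temperature, added to wells already read for the LiveBLAzer FRET reporter (2 hr substrate); ER-beta-UAS-bla HEK293T cells had 16 hr compound treatment at 37C, 5% CO2.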

Assay [7] has as its target Androgen receptor (Homo sapiens) (UniProt P10275). Description: qHTS assay to identify small molecule agonists of the androgen receptor (AR) signaling pathway in the presence of an antagonist (AID 1259381; calls by dose curve; further: nearly all actives have a fitted effect of over 15% in size). In a few lines: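 Luminescent ONE-Glo read, 30min at room temperature, follows 16hr compound exposure (15 concentrations) of MDA-kb2 cells at 37C, 0% CO2, with nilutamide added at 3.0uM final.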

Assay [8] can be described thus: qHTS assay to identify small molecule antagonists of the estrogen receptor beta (ER-beta) signaling pathway - cell viability counter screen (AID 1259382). Further: nearly all actives have a fitted effect of over 55% in size. Further: potency means the concentration at half of the fitted maximal effect. The method, boiled down: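 Readout: luminescence, CellTiter-Glo, same wells as bla assay. System: ER-beta-UAS-bla GripTite HEK293T, 2% charcoal-stripped FBS. Exposure: compounds plus 1nM 17-beta-estradiol, 16 hr, 37C.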

In assay [9] the target is Estrogen receptor (Homo sapiens) (UniProt P03372). The assay is described as follows: qHTS assay to identify small molecule agonists of the estrogen receptor alpha (ER-alpha) signaling pathway in the presence of an antagonist (AID 1259383; calls by dose curve; further: top concentration of the series differs between compounds; nearly all actives have a fitted effect of over 15% in size). The method, boiled down:
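Quantitative HTS confirmation: compounds titrated at 15 concentrations onto estrogen-deprived VM7Luc4E2 cells carrying a four-ERE luciferase construct, with ICI-182,780 present at 10.0nM final. Signal is luminescence after 22hr exposure.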

A short description of assay [10]: qHTS assay to identify small molecule agonists or antagonists of the thyroid stimulating hormone receptor (TSHR) signaling pathway - wild type cell line counter screen (AID 1259384; calls by dose curve). In a few lines: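 Wild-type HEK293 cells were plated 18 h at 37 C/5% CO2, pin-dosed with compound plus Ro20-1724 medium, held 30 min at room temperature, then given cAMP-d2 and anti-cAMP-cryptate; fluorescence was read after 1 h. Fifteen concentrations, triplicate.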

Assay [11] deals with Estrogen receptor (Homo sapiens) (UniProt P03372). Description: qHTS assay to identify small molecule antagonists of the estrogen receptor alpha (ER-alpha) signaling pathway using the BG1 cell line in the presence of 0.1 nM 17-beta-estradiol (AID 1259244). Further: nearly all actives have a fitted effect of over 50% in size. Further: potency means the concentration at half of the fitted maximal effect. The method, boiled down: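 Compounds were tested against 0.1 nM (final) 17beta-estradiol in VM7Luc4E2 cells, which express full-length ER-alpha and an ERE-luciferase reporter; luminescence was recorded following 22 h exposure.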
Sequence of Estrogen receptor (Homo sapiens) (P03372 whole entry, looked up): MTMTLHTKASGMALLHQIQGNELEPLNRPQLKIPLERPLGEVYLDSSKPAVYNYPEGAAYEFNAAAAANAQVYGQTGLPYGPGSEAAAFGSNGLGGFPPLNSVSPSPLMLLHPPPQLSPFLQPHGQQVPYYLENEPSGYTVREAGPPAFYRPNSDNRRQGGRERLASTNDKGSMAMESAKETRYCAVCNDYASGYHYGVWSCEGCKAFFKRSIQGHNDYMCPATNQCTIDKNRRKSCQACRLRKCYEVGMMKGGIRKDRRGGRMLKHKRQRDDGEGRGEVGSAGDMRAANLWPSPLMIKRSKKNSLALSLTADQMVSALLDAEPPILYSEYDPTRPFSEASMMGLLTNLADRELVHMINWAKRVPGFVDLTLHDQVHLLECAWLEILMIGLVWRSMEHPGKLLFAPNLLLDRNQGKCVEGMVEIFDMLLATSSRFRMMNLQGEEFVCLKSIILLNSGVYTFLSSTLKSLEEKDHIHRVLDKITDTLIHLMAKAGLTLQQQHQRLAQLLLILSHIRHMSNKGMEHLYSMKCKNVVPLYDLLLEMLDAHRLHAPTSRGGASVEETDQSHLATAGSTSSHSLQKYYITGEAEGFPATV

Assay [12] in a line: qHTS assay to identify small molecule phospholipidosis (PLD) inducers (AID 1259344; active means well fitted curve in the direction sought with a large enough effect; an effect the other way counts as inactive or inconclusive). The method, boiled down: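 Cells (HepG2, 900 per well) attach for 4 h, receive LipidTOX Red and compound together, incubate 24 h at 37 C, are fixed 30 min with paraformaldehyde/Hoechst, then imaged at one site per well.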
A short description of assay [13]: qHTS assay to identify small molecule HDAC inhibitors - cell viability counter screen (AID 1259365). Further: series mostly up to about 92 µM; nearly all actives have a fitted effect of over 50% in size. The method, boiled down: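 Measured quantity is CellTiter-Glo luminescence from wild-type HCT-116 cells after compound incubation of 2hr at 37C, 5% CO2; reagent developed 30min at room temperature.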
Assay [14] can be described thus: qHTS assay to identify small molecule agonists of the sonic hedgehog signaling (Shh) pathway - cell viability counter screen (AID 1259366). Further: nearly all actives have a fitted effect of over 50% in size. Further: potency means the concentration at half of the fitted maximal effect. The method, boiled down:
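In quantitative high-throughput format, 3T3 Gli1-Luc cells were exposed to compounds for 24hr and multiplexed for viability using CellTiter-Fluor, incubated 1hr at 37C before the fluorescence read.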

Assay [15] concerns the target Progesterone receptor (Homo sapiens) (UniProt P06401). The assay is described as follows: qHTS assay to identify small molecule agonists of the progesterone receptor (PR) signaling pathway (AID 1346784; calls by dose curve; further: nearly all actives have a fitted effect of over 30% in size). In a few lines:
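Reporter assay, GripTite PR-UAS-bla HEK 293T cells: 16 hr exposure to DMSO-dissolved compounds at 37C, 5% CO2, in steroid-depleted (2% charcoal-stripped FBS) medium; beta-lactamase measured by FRET fluorescence.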

Assay [16] in a line: qHTS assay to identify small molecule antagonists of the sonic hedgehog signaling (Shh) pathway - cell viability counter screen (AID 1259367). Further: nearly all actives have a fitted effect of over 55% in size. Further: potency means the concentration at half of the fitted maximal effect. In a few lines: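 Cytotoxicity was assessed in parallel with Shh reporter activity by measuring live-cell protease fluorescence (CellTiter-Fluor) in NIH/3T3 cells stably carrying Gli1-Luc, treated with compound under conditioned medium stimulation for 23 hr plus 1 hr reagent incubation.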

Assay [17] has as its target Thyrotropin receptor (Homo sapiens) (UniProt P16473). The assay is described as follows: qHTS assay to identify small molecule antagonists of the thyroid stimulating hormone receptor (TSHR) signaling pathway (AID 1259385; calls by dose curve; further: nearly all actives have a fitted effect of over 20% in size; further: potency means the concentration at half of the fitted maximal effect). In a few lines: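 TSHR-HEK293 cells were plated and held 18 h at 37C/5% CO2, then given compound plus Ro20-1724 and stimulated with TSH at 1.5 ng/mL final. After 30 min at room temperature, cAMP was detected with cAMP-d2/anti-cAMP-cryptate (1 h) by fluorescence.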

A short description of assay [18]: qHTS assay to identify small molecule agonists of the estrogen receptor alpha (ER-alpha) signaling pathway in the presence of an antagonist - cell viability counter screen (AID 1259386).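 Further: cells exposed to compounds for 22 h at 37 °C before the viability read; nearly all actives have a fitted effect of over 30% in size.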 Further: potency means the concentration at half of the fitted maximal effect. The method, boiled down:
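The test measures whether compounds kill ER-alpha reporter cells (VM7Luc4E2) under antagonist co-treatment (ICI-182,780, 10.0nM). Fluorescence from CellTiter-Fluor is read after a 22hr exposure.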

For assay [19], the target named is Estrogen receptor beta (Homo sapiens) (UniProt Q92731). Description: qHTS assay to identify small molecule agonists of the estrogen receptor beta (ER-beta) signaling pathway (AID 1259377; active means well fitted activation curve with a large enough effect in the signal ratio in the repeat runs, not every such curve was filed as active; the % refers to the signal ratio). In a few lines: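 Reporter cells (HEK293T, ER-beta-UAS-bla) receive compounds or DMSO after a 6 hr pre-incubation. They then incubate 16 hr at 37C/5% CO2, and fluorescence from LiveBLAzer B/G substrate is measured after 2 hours at room temperature.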
Sequence of Estrogen receptor beta (Homo sapiens) (Q92731 whole entry, looked up): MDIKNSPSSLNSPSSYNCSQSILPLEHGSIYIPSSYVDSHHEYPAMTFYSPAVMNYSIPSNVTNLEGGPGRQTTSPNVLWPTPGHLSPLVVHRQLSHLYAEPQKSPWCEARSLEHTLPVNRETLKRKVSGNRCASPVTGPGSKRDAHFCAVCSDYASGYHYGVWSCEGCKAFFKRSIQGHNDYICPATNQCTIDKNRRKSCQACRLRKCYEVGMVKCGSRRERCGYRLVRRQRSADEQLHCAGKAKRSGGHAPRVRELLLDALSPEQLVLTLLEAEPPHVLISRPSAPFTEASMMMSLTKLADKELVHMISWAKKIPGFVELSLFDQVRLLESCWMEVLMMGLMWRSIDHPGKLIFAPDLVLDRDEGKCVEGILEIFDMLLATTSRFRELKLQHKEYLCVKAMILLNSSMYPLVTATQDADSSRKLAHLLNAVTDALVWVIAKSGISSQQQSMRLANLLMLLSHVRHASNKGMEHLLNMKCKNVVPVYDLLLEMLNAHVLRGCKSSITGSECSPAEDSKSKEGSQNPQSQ

Assay [20] shares this target. The assay is described as follows: qHTS assay to identify small molecule antagonists of the estrogen receptor beta (ER-beta) signaling pathway (AID 1259378; active means well fitted inhibition curve with a large enough effect in the signal ratio in the repeat runs, not every such curve was filed as active; the % refers to the signal ratio; further: potency means the concentration at half of the fitted maximal effect). In a few lines:
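ER-beta-UAS-bla HEK293T (GripTite) cells in 2% charcoal-stripped FBS medium were preincubated 6 hr at 37C, dosed with compound, then stimulated with 1 nM E2 (final) for 16 hr; beta-lactamase reporter read by B/G FRET fluorescence after 2 hr substrate loading.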

Sequence of Thyrotropin receptor (Homo sapiens) (P16473 whole entry, looked up): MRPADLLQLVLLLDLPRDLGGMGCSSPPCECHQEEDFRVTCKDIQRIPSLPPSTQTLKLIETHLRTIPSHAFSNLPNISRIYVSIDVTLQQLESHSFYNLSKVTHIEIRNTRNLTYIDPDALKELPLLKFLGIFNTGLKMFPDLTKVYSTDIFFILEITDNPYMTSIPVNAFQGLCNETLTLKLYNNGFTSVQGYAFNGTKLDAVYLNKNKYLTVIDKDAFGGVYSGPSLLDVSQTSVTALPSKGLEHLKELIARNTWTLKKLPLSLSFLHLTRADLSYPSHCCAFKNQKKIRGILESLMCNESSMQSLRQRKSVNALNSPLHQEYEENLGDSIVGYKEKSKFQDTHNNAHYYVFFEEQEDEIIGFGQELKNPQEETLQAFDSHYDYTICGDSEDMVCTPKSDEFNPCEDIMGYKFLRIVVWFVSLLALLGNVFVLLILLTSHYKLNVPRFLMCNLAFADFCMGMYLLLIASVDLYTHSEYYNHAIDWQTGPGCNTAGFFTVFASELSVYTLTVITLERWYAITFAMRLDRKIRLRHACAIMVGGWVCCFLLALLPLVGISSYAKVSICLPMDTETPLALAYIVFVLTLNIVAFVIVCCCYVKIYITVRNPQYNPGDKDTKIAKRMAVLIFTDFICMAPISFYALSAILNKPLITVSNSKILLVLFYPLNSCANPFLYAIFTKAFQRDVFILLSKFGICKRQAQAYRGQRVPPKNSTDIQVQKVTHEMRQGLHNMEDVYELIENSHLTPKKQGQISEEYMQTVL
Sequence of Androgen receptor (Homo sapiens) (P10275 whole entry, looked up): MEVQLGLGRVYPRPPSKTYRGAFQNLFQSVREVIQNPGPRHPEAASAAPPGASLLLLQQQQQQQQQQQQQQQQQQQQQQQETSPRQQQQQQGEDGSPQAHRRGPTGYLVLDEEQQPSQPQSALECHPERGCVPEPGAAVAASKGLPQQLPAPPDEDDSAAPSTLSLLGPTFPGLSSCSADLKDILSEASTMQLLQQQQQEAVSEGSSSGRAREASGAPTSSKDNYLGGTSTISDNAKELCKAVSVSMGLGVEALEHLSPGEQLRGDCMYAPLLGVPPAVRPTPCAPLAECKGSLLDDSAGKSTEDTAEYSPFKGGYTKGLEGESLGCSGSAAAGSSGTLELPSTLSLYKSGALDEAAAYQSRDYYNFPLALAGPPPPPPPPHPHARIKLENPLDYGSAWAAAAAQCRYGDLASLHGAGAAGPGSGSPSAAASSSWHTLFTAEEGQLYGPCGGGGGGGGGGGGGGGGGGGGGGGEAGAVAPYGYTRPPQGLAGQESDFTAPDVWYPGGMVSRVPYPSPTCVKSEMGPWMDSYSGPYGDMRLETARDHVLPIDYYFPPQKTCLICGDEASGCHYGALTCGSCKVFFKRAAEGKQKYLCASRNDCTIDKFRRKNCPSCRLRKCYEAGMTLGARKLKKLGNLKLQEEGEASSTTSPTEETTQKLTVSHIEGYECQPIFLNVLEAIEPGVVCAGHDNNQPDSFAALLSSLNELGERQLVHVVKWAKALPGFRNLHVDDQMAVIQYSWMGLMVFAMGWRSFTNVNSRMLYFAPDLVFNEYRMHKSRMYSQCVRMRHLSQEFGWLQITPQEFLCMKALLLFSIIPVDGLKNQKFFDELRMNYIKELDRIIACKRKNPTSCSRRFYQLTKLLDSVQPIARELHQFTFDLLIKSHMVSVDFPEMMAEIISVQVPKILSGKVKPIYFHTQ
Sequence of Progesterone receptor (Homo sapiens) (P06401 whole entry, looked up): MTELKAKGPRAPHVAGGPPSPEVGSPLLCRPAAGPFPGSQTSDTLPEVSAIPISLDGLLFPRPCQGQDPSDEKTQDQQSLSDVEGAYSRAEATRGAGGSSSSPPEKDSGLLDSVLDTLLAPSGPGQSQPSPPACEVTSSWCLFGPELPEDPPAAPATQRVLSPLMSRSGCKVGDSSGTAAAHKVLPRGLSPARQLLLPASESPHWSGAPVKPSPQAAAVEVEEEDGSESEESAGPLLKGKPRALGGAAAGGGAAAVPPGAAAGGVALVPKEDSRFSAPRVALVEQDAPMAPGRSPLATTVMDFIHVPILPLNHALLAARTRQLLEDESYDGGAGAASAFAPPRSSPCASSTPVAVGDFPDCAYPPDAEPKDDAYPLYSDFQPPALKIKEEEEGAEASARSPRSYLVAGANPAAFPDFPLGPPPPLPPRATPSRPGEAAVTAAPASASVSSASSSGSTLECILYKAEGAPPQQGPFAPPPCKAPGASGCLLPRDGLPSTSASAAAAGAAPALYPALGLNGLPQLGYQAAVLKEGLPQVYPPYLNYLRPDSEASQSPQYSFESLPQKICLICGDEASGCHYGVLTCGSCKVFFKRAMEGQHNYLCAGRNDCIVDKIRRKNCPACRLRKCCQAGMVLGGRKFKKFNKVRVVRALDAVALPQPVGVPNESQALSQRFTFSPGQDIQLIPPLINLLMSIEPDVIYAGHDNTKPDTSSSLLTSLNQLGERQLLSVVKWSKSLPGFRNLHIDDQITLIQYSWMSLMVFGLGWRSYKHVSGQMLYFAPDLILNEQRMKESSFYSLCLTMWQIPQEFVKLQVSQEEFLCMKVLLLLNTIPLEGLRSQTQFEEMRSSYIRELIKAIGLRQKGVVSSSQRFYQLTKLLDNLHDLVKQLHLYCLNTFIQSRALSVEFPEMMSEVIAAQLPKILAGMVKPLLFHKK

`CCCCCCCCCCCCCCCCCC[N+](C)(C)C`: the Potency in assay [1] was 27.4 µM (active); in [4] it was 0.274 µM (active); in [5], 61.3 µM (active); in assay [6], 27.4 µM (active); in assay [8] it was 30.7 µM (active). Moreover, the Potency entry in assay [2], in assay [3], in assay [7] and in [9] was “inactive” each time. Further, the call in [10] was inactive.
On to `CCC1=C[C@@H]2CN(C1)Cc1c([nH]c3ccccc13)[C@@](C(=O)OC)(c1cc3c(cc1OC)N(C)[C@H]1[C@@](O)(C(=O)OC)[C@H](OC(C)=O)[C@]4(CC)C=CCN5CC[C@]31[C@@H]54)C2`, for which the Potency in [11] is 21.1 µM (active); in assay [14], 11.9 µM (active); in assay [4], 0.0042 µM (active). Also, the Potency result in [12], in [2], in [13], in assay [3], in [8] and in [9] was “inactive” in each case. In addition, the Potency result in assay [15] was “inactive”.
`Oc1ccc2c(c1)-c1ccccc1C2`: the Potency in [1] was 7.7 µM (active); in [4], 13.7 µM (active). The Potency result in assay [13], in assay [16], in [3], in assay [5], in assay [6] and in assay [7] was “inactive” throughout. Further, the Potency result in assay [8], in assay [17], in assay [18] and in assay [15] was “inactive” each time. The call in [10] was inactive.
In the case of `Cc1nc(-c2ccc3c(c2)CCN(CCC2CCC(NC(=O)/C=C/c4ccc(F)cc4)CC2)CC3)no1` (stereo not given), the Potency result in assay [1], in [13], in assay [14], in [3], in assay [4] and in assay [5] was “inactive” in each case. Besides, the Potency entry in [6], in [7], in assay [8], in assay [9], in assay [17] and in assay [18] was “inactive” in each case. Further, the Potency entry in assay [15] was “inactive”. Also, in assay [10], the result was inactive.
For `CC1(C)CCC(C)(C)c2cc(C(=O)Nc3ccc(C(=O)O)cc3)ccc21`, the Potency result in assay [1], in assay [2], in assay [3], in assay [19], in [5] and in assay [7] was “inactive” throughout. Also, the Potency entry in assay [8], in [9] and in assay [18] was “inactive” each time. Also, in assay [20], the Potency was 43.3 µM (active). The outcome in assay [10] was inactive.
Consider `Cc1cccc(CN2CCN(C(c3ccccc3)c3ccc(Cl)cc3)CC2)c1` (stereo not given), for which the Potency result in assay [11], in assay [12], in [2], in assay [13], in [14] and in assay [16] was “inactive” each time. Moreover, the Potency entry in assay [3], in [4], in assay [19], in assay [6], in [8] and in assay [18] was “inactive” throughout. The result in assay [10] was inactive.
On to `CC(C)(C)NC(=O)[C@@H]1C[C@@H]2CCCC[C@@H]2CN1C[C@@H](O)[C@H](Cc1ccccc1)NC(=O)[C@H](CC(N)=O)NC(=O)c1ccc2ccccc2n1`, for which the Potency is 61.9 µM (active) in [11]; 9.82 µM (active) in [14]; 13.9 µM (active) in assay [16]; 24.7 µM (active) in [4]; 17.5 µM (active) in assay [20]; 61.9 µM (active) in [5]. Also, the Potency in [6] is 55.2 µM (active); in assay [8], 61.9 µM (active); in [18], 49.2 µM (active). Besides, the Potency entry in assay [12], in assay [2], in [13], in assay [3], in [9] and in [17] was “inactive” each time. In [15], the Potency entry is “inactive”. Also, in [10], the call was inactive.
As to `CC/C(=C(\c1ccc(O)cc1)c1ccc(OCCN(C)C)cc1)c1ccccc1`, the Potency in [1] is 61.3 µM (active); in [14] it was 21.7 µM (active); in assay [16] it was 30.7 µM (active); in assay [4] it was 9.71 µM (active); in assay [6] it was 24.4 µM (active); in assay [8] it was 27.4 µM (active). The Potency in assay [17] was 77.1 µM (active); in assay [18] it was 68.7 µM (active). Besides, the Potency result in assay [2], in assay [3] and in [7] was “inactive” each time. Moreover, the call in assay [10] was inactive.
